# PfHsp90 yeast 2 = inhibits growth of yeast expressing Plasmodium falciparum Hsp90; AID 504621; S. cerevisiae expressing PfHsp90, BacTiter-Glo ATP, 48 h; yeast lacking PDR1 and PDR3 efflux regulators; 0.32% of 310,000 active; inhibition, % at 9.4 µM;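 active means every replicate shows inhibition above about 80%, whatever the replicate mean, limit read from the data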;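 further: 0% = DMSO neutral controls and 100% = 20 µM radicicol positive controls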
# EBI2 antag = antagonists of human EBI2 receptor. EBI2 beta-arrestin recruitment, luminescence, 7a,25-OHC stimulated. inhibition, % at 5 µM. 0.81% of 360,000 active. AID 651636; in the data active means inhibition above about 38%;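 further: enzyme fragment complementation signal reports receptor beta-arrestin coupling in cells; 0% = agonist plus DMSO wells and 100% = wells without agonist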
# Target sequence (P32249 whole entry, looked up, the tested form may be a part): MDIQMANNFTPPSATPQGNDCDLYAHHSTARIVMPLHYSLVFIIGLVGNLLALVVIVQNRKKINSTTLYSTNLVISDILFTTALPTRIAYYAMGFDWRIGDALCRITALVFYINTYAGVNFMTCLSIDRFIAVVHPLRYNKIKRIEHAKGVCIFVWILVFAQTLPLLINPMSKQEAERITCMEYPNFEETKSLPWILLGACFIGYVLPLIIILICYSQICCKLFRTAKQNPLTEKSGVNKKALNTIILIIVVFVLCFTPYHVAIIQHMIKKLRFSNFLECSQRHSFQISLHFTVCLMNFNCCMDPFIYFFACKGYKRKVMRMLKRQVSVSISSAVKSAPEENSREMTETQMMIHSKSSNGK
# SKKanGAS inh = SKKanGAS growth inhibition. 1.3% of 300,000 active. inhibition, % at 7.5 µM. S. pyogenes SKKanGAS, kanamycin growth, BacTiter-Glo, 6 h;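 active means mean replicate score, as percent of positive control median, at least 50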;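 further: strain carries kanamycin resistance gene driven by streptokinase promoter and grows in 40 µg/ml kanamycin; loss of luminescence reflects streptokinase promoter inhibition or plain growth inhibition; 0% = median of DMSO wells and 100% = positive control at its reference dose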
# TIM10 inh = TIM10 yeast growth inhibition. S. cerevisiae TIM10 strain growth, BacTiter-Glo luminescence, 24 h. inhibition, % at 10 µM. 1.4% of 330,000 active;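 active means inhibition of 40% or more at the single tested concentration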;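 further: wild-type TIM10 isogenic control strain grown at permissive 25 °C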
# tim23-1 inh = growth inhibitors of tim23-1 mutant yeast; inhibition, % at 20 µM; S. cerevisiae tim23-1 growth, BacTiter-Glo luminescence, 24 h; 1.3% of 330,000 active;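 active means growth inhibition of the mutant yeast at or above 50%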;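 further: temperature-sensitive mutant grown at 25 °C; plate controls were DMSO-treated mutant yeast for no effect and medium wells lacking yeast for full effect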
# tim10-1 inh = tim10-1 yeast growth inhibition; S. cerevisiae tim10-1 ts strain growth, BacTiter-Glo, 24 h; inhibition, % at 20 µM; 2.2% of 330,000 active; AID 463190;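 active means inhibition of at least 40%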;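 further: mutant grown at 25 °C; 0% = DMSO wells with yeast and 100% = wells holding no yeast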
# EBI2 conf = EBI2 (human) antagonism, single concentration confirmation; shares compounds with EBI2 antag; EBI2 beta-arrestin luminescence, 7a,25-OHC antagonism; inhibition, % at 5 µM; 29% of 2,400 active; AID 651997;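 active means inhibition of at least 50%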
# EBI2 ag = counter-screen for EBI2 antagonists: EBI2 agonist activity | AID 652000 | 2,400 tested, under 10 active | shares compounds with EBI2 antag | activation, % at 5 µM | EBI2-expressing cells, agonist mode, luminescence, 60 min; 0% vehicle, 100% 7α,25-dihydroxycholesterol control;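 active means activation of at least 50%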
# bGal cs = counter-screen for EBI2 antagonists: E. coli beta-galactosidase inhibition | shares compounds with EBI2 antag | purified beta-galactosidase, luminescent Galacton Star, 15 min | inhibition, % at 5 µM | 1% of 2,400 active | AID 652176;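 active means replicate-average signal at least 3 plate SD below neutral wells, shown as high inhibition, flagging enzyme-inhibiting false positives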;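 further: 0% = DMSO wells with enzyme and 100% = wells lacking enzyme; higher means stronger loss of beta-gal luminescence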
# An asterisk follows results filed as active; ? = inconclusive; . = not tested or not shown; ! = repeats disagree. Most compounds without a hit are left out; they make up all but 4.7% or so of the library.
SMILES,PfHsp90 yeast 2,EBI2 antag,SKKanGAS inh,TIM10 inh,tim23-1 inh,tim10-1 inh,EBI2 conf,EBI2 ag,bGal cs
CC(=O)Oc1ccc(N(c2ccccc2)S(=O)(=O)c2ccc(C)cc2)cc1,18.8,0.6,-3.3,25.4,19.5,6.9,.,.,.
Cc1oc(=O)c(NC(=O)c2ccccc2)cc1C(N)=O,-30.8,-16.4,.,3.9,3.8,5.0,.,.,.
Oc1cccc2c(NC(=S)Nc3ccc(OC(F)F)cc3)cccc12,-3.9,44.5*,14.2,34.6,31.3,30.8,24.4,-1.5,-7.8
CC(=O)Nc1ccc(C(=O)N/N=C/c2ccccc2OCc2ccccc2)cc1,40.6,-29.8,-2.5,18.1,5.1,-5.9,.,.,.
CC(=O)c1ccc(NC(=O)/C=C/c2ccc(C)cc2)cc1,-8.3,54.2*,2.2,1.7,9.2,-32.0,29.8,1.9,3.2
O=C(NCc1ccccc1)c1cc(-c2cccs2)on1,-4.6,13.8,-6.1,-6.9,10.7,6.1,.,.,.
COc1ccccc1N/C(=N/S(=O)(=O)c1ccc(C)cc1)c1ccccc1,3.0,1.7,-1.6,28.0,26.5,31.0,.,.,.
Cc1nc(N2CCN(Cc3ccc4c(c3)OCO4)CC2)c2cc(-c3ccccc3)sc2n1,-29.0,38.4*,?,32.4,43.7,26.5,12.9,0.9,5.2
CCOc1ccc(NC(=S)Nc2ccc(Br)cc2Cl)cc1,-3.5,67.8*,-4.6,-0.1,14.2,-4.7,43.0,1.6,-2.5
COc1ccc(/C=C/C(=O)O/N=C(\N)c2ccccc2)cc1OC,5.6,7.9,-3.0,15.0,18.2,-0.2,.,.,.
Cn1nc(Oc2ncc(C(F)(F)F)cc2Cl)cc1C(F)(F)F,4.5,66.0*,-2.2,-4.1,23.2,4.2,8.0,-1.8,-13.3
N#Cc1ccc(C23CC4(C2)[C@H](CN(Cc2cccnc2)[C@@H]4c2ccccc2)C3c2ccccc2)cc1 (stereo partly drawn),1.8,71.6*,17.4,7.4,17.0,16.8,30.4,-0.7,-5.3
CCCNC(=O)CN1C(=O)COc2ccc(S(=O)(=O)N3CC(C)CC(C)C3)cc21 (stereo not drawn),-1.5,6.3,-1.4,4.6,-10.2,-1.1,.,.,.
O=C(c1cc2ccccc2o1)N1CCN(CCOc2ccccc2)CC1,.,56.4*,.,-12.6,21.4,5.0,38.1,-1.2,-13.2
COc1cc(CCCN2C(=O)C(=O)NC[C@@H]2C(C)O)cc(OC)c1OC (stereo partly drawn),-24.1,-2.8,-1.0,-4.2,-3.0,-11.7,.,.,.
Cc1ccc(-c2nnc(N3CCN(C(=O)COc4ccccc4)CC3)c3ccccc23)cc1,-38.2,86.2*,14.3,7.1,23.4,15.0,53.0*,-0.5,-9.3
O=C(/C=C/c1cccc([N+](=O)[O-])c1)N1CCN(Cc2ccc3c(c2)OCO3)CC1,4.9,49.6*,-1.1,27.0,25.2,19.8,31.1,0.7,0.5
O=C(/C=C/c1ccc2ccccc2n1)N1CCN(S(=O)(=O)c2ccccc2F)CC1,16.8,54.6*,-1.6,36.3,30.0,35.5,41.0,0.0,-17.4
COc1ccc(C)cc1NS(=O)(=O)c1ccc2c(c1)N(C)CCO2,10.6,2.3,1.1,21.4,40.3,17.3,.,.,.
CNC[C@@H]1Oc2cc(Br)ccc2S(=O)(=O)N([C@@H](C)CO)C[C@@H]1C,.,2.7,.,.,.,.,.,.,.
O=c1[nH]c(C2CCN(S(=O)(=O)/C=C/c3ccccc3)CC2)nc2c1nnn2Cc1ccc(F)cc1,4.2,48.5*,26.5,13.7,0.6,-6.7,33.1,0.0,7.3
O=C(CN1CCOCC1)N1CCN(c2nnc(-c3ccccc3)c3ccccc23)CC1,-36.9,3.5,2.6,-5.4,-13.7,1.2,.,.,.
COc1ccc(C(=O)C(=O)N2CCC(c3ccccc3)CC2)cn1,.,42.9*,.,.,.,.,23.3,0.8,5.7
CC(C)CC(=O)N1CCN(C(=O)c2ccc(-c3ccccc3)cc2)CC1,-12.8,73.6*,-2.9,-2.7,6.5,3.9,24.7,0.1,7.2
Clc1ccc(-c2nnc(CSc3nnc(-c4cccs4)n3Cc3ccccc3)o2)cc1,-3.8,88.1*,-18.7,19.4,25.7,14.5,60.0*,0.7,4.5
SMILES,PfHsp90 yeast 2,EBI2 antag,SKKanGAS inh,TIM10 inh,tim23-1 inh,tim10-1 inh,EBI2 conf,EBI2 ag,bGal cs
COc1ccc(/C=N/NC(=O)CSc2nnc(CCCc3ccc(OC)c(C)c3)o2)cc1,-21.3,47.3*,13.8,9.2,6.0,19.7,15.8,-0.9,-10.7
Cc1ccc(NNC(=S)Nc2ccc(C(C)C)cc2)c(C)c1,5.5,70.1*,-1.5,-0.1,23.0,12.9,62.4*,-1.2,-7.6
COc1ccc(OC)c(NC(=O)CN(c2ccc(C)cc2)S(=O)(=O)c2c(C)noc2C)c1,22.5,48.2*,2.2,23.6,1.9,27.7,14.8,-1.1,-9.2
COc1cc(C(=O)NCCCNC(=O)c2cc(OC)c(OC)c(OC)c2)cc(OC)c1OC,.,20.2,1.1,-10.8,-6.0,-21.1,.,.,.
CCCC(=O)n1nc(-c2ccccc2)nc1SC,63.1,42.7*,2.5,-10.8,5.1,13.9,24.2,1.2,7.2
CCc1ccc(-c2cc(C(=O)N/N=C/c3c[nH]c4ccccc34)[nH]n2)cc1,34.5,12.9,?,18.9,7.4,9.5,.,.,.
CCOC(=O)c1cccc(OS(=O)(=O)Cc2ccccc2)c1,.,-4.6,-3.6,15.5,25.5,14.3,.,.,.
COc1ccc(N2CCN(c3ncnc4scc(-c5ccc(F)cc5)c34)CC2)cc1,-20.3,33.4,-6.5,11.7,5.7,12.5,.,.,.
CN(C)c1ccc(C=C(C#N)C(=O)c2ccccc2)cc1Br,.,3.0,.,.,.,.,.,.,.
CCOC(=O)C1(Cc2ccc(Cl)cc2)CCN(C(=O)c2sc(C)nc2C)CC1,-9.3,7.7,-2.0,26.0,9.5,33.8,.,.,.
CC(C)C(=O)NS(=O)(=O)c1ccc(NS(C)(=O)=O)cc1,-18.8,1.3,-10.2,4.8,-14.8,-3.4,.,.,.
COc1ccc([C@H]2CC(=O)C=C(c3ccc4ncccc4c3)C2)cc1OC,-6.1,47.3*,.,3.4,13.4,-5.2,23.7,0.8,2.6
COc1ccc([C@H]2CC(=O)C=C(c3ccc(OC)c(OC)c3)C2)cc1,-2.4,46.0*,.,5.7,30.0,-3.4,43.4,1.4,4.2
CC(=O)Nc1ccc(NS(=O)(=O)c2ccc(Cl)s2)cc1,-16.4,-9.6,-29.8,0.4,10.9,2.4,.,.,.
C=CCn1c(SCc2ccc(C(=O)Nc3ccccc3)cc2)nnc1-c1ccccc1,1.9,49.3*,7.9,24.8,9.6,-0.8,15.0,0.7,9.7
